# Source: PubChem BioAssay (The Scripps Research Institute Molecular Screening Center)
# FBW7 act – FBW7 E3 ligase activators, primary screen, biochemical, AlphaScreen, human; AlphaScreen FBW7–phospho-cyclin E peptide binding, activator screen; 650,000 tested, 0.13% active; normalized activity (activation), % at 26.1 µM; in the data active = normalized activity above about 1.9%;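 also: purified mutant Fbw7 with reduced substrate affinity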
# Target sequence (Q969H0 whole entry, looked up): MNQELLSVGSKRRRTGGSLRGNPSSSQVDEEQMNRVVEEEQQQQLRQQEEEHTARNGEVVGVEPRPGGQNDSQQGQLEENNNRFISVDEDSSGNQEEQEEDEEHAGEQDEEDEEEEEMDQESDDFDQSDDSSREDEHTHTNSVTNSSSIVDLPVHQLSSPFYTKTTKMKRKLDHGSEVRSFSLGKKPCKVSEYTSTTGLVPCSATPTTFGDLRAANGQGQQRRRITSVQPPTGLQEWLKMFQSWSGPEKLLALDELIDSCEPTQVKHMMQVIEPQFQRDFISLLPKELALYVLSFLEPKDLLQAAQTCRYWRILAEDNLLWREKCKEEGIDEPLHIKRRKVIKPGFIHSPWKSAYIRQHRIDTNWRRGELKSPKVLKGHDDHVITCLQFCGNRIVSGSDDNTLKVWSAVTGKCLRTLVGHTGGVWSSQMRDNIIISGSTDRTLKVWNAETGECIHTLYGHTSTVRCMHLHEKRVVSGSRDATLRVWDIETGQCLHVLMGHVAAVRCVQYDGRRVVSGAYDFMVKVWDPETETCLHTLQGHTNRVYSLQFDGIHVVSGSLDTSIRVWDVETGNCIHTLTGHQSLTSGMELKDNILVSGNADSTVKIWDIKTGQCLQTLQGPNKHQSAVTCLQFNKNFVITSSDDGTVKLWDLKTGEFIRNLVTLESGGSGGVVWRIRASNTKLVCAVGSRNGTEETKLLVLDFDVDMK
# MITF primary – MITF inhibitors, primary screen, biochemical, AlphaScreen, human; Microphthalmia-associated transcription factor (Homo sapiens), O75030; AlphaScreen MITF homodimerization, bead proximity signal; inhibition, % at 2.6 µM; 650,000 tested, 0.91% active; AID 1259374, 2018; in the data active = inhibition above about 50%;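 also: 0% = vehicle wells with protein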
# TEAD-YAP inh – TEAD-YAP interaction inhibition, primary screen, TEAD-YAP interaction inhibitor project, luminescence, HEK-TIYL cells; TEAD-Gal4/YAP UAS-luciferase luminescence; inhibition, % at 9.12 µM; 640,000 tested, 1.4% active; in the data active = inhibition above about 32%;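 also: 0% = median of test compound wells and 100% = reference inhibitor wells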
# GPR151 activ – activators of human GPR151, primary screen, cell-based, PathHunter beta-arrestin, luminescence; PathHunter beta-arrestin GPR151 cells; activation, % at 11.2 µM; 650,000 tested, 1% active; AID 1508602, 2020; in the data active = activation above about 4.9%;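 also: 0% = median of compound wells and 100% = cells with positive control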
# MITF inh conf – MITF inhibitors, retest of hits, confirmation, biochemical, AlphaScreen, triplicate; shares compounds with MITF primary; AlphaScreen MITF homodimerization, biotin/His-MITF beads; inhibition, % at 2.6 µM; 4,700 tested, 16% active;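 active = inhibition above a cutoff derived from the DMSO control wells, cut at about 28% in these data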;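 also: 0% = MITF dimer wells with DMSO only; inhibitors lower the bead chemiluminescence by keeping MITF from dimerizing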
# AS interf DR – AlphaScreen optical interference compounds, dose response, counter-screen, biochemical, HTS | shares compounds with MITF primary | AlphaScreen optical interference counterscreen, cell-free | IC50, µM | 480 tested, 6% active | AID 1259373, 2018; call rule not given here
# AS interf ctr – AlphaScreen optical interference compounds, counter-screen for MITF inhibitor project, biochemical, triplicate. shares compounds with MITF primary. LysRS AlphaScreen counterscreen, signal interference. inhibition, % at 2.6 µM. 4,700 tested, 7.6% active. AID 1259376, 2018;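 active = inhibition above a cutoff derived from the DMSO control wells, cut at about 30% in these data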
# The depositor's hits bear a star; . = not tested or not shown. Rows were chosen to be rich in hits. Some 3.5% of all compounds tested hit in one or more screens of this group.
SMILES,FBW7 act,MITF primary,TEAD-YAP inh,GPR151 activ,MITF inh conf,AS interf ctr,others
Cc1ccc(C)c(N2CCN(C(=O)c3c[nH]c4ccc(S(=O)(=O)N5CCN(c6ccc(F)cc6)CC5)cc4c3=O)CC2)c1,0,-14,-14,1,.,.,
CCOC(=O)c1cc(-c2ccccc2)sc1NC(=O)CCN1CCN(C)CC1,0,58*,-8,2,1,18,
O=C(Cc1ccc(Cl)cc1)N1CCN(S(=O)(=O)c2cc3c4c(c2)CCN4C(=O)CC3)CC1,0,8,5,0,.,.,
CC1=CN2C(=NC(=O)CC2(C)C(=O)N(CC(=O)NC2CCCC2)c2ccccc2F)C=C1 (stereo not given),1,18,-15,0,.,.,
COc1ccc(CN2CCN(Cc3ccc(SC)cc3)CC2)c(OC)c1,0,70*,12,0,5,18,
COc1cc(N)cc2sc(NC(C)=O)nc12,0,4,-23,1,.,.,
O=C(NC1CCCCC1)N1CCN2C(=O)[C@@H]3C[C@@H](O)CN3C(=O)[C@H]2C1,0,80*,5,0,73*,-9,AS interf DR=>6.5
O=C(O)c1ccc(-n2cccc2)cc1Cl,0,79*,0,0,75*,12,AS interf DR=>6.5
NC(=O)c1cncc(-c2cccs2)c1,0,70*,1,1,65*,13,AS interf DR=>6.5
COc1cccc(Nc2ncnc3sc(C)c(C)c23)c1,0,-11,5,0,.,.,
COc1ccc(CN2CCN(Cc3ccc(C)cc3)CC2)c(OC)c1,-1,79*,-15,-1,0,9,
COc1cccc(C(=O)N2CCN(Cc3ccc(OC)cc3OC)CC2)c1,1,53*,6,0,-2,-3,
NC(=O)c1ccc(Sc2ccccc2)c([N+](=O)[O-])c1,0,2,-1,2,.,.,
Cc1ccccc1CN1CCN(Cc2ccccn2)CC1,0,79*,-14,1,13,21,
CCc1nnc(NS(=O)(=O)c2ccc(NC(=O)COc3ccccc3)cc2)s1,0,65*,4,0,-4,-3,
CCOc1ccc(CN2CCN(Cc3cc(OC)c(OC)cc3OC)CC2)cc1,0,74*,0,0,2,8,
O=C(O)c1ccc2c(c1)sc1nc(-c3ccccc3)cn12,0,-18,26,-4,.,.,
CCOC(=O)c1ccc(NC(=O)CSc2nc3c(c(=O)n2CCOC)SCC3)cc1,0,-1,8,1,.,.,
CCc1ccccc1OCCN1CCN(CC)CC1,0,77*,-4,1,12,13,
COc1cccc(C(=O)NNC(=O)C(=O)Nc2ccccc2C)c1,0,-7,-8,0,.,.,
CN(Cc1ccccn1)C(=O)C1CC(Cc2ccccc2Cl)=NO1 (stereo not given),0,-21,-42,0,.,.,
CC(C)CC(c1nnnn1C(C)C)N1CCN(C2CCCCC2)CC1 (stereo not given),0,3,12,0,.,.,
O=C(c1ccccc1F)N1CCN(Cc2ccccc2C(F)(F)F)CC1,0,58*,-3,-1,1,-9,
N[C@H](Cc1cccc(C(F)(F)F)c1)c1nc2ccc(-c3cn[nH]c3)cc2c(=O)[nH]1,-1,4,19,-2,.,.,
COc1ccc(CN2CCN(Cc3ccccn3)CC2)c(OC)c1OC,0,59*,-7,0,12,18,
SMILES,FBW7 act,MITF primary,TEAD-YAP inh,GPR151 activ,MITF inh conf,AS interf ctr,others
Nc1nc(-c2cccnc2)nn1C(=O)c1ccc([N+](=O)[O-])cc1,0,55*,6,-2,12,17,
CCN(CC)C(=O)CN1CCCC(c2ncncc2S(C)(=O)=O)C1 (stereo not given),0,64*,-3,0,9,11,
O=C(NCCc1ccc(O)cc1)c1csc(Nc2ccc(-n3ccnc3)cc2)n1,0,25,31,-2,.,.,
O=C1CC(N2CCN(c3ccc(Cl)cc3)CC2)C(=O)N1CCc1ccccc1 (stereo not given),0,53*,-8,1,-4,-2,
COc1ccc(-c2noc(N(C)CC(=O)N3CCN(c4cccc(Cl)c4)CC3)n2)cc1,0,0,-4,-1,.,.,
C/C(CC(C)C)=N/NC(=O)c1ccc(Br)cc1,0,-16,-16,0,.,.,
Cc1nc(SCC(=O)N2CCCC2)c2c3c(sc2n1)CCC3,1,6,-3,0,.,.,
O=[N+]([O-])c1ccc(N2CCN(Cc3cc(Br)cs3)CC2)cc1,0,56*,6,1,4,6,
CCCS(=O)(=O)N1CCN(Cc2ccc(OCc3ccccc3)c(OC)c2)CC1,0,64*,-4,0,7,9,
Cc1c(C(=O)N/N=C/c2cccc(I)c2)nnn1-c1nonc1N,0,8,5,1,.,.,
COc1cc(C(=O)N2N=C(C3CC3)CC2(O)C(F)(F)F)cc(OC)c1OC (stereo not given),0,-1,10,-1,.,.,
COc1cccc(-n2c(SCC(=O)Nc3ccccc3OC)nc3n[nH]c(C)c3c2=N)c1,1,4,7,1,.,.,
COc1ccc2c(c1)CC(C(=O)Nc1ccc(-c3cn[nH]c3)cc1OCC#N)CO2 (stereo not given),0,52*,2,0,43*,19,AS interf DR=>6.5
CC(=O)Nc1cc(N2C(=O)C3C4C=CC(C4)C3C2=O)ccc1Cl (stereo not given),0,-16,-3,2,.,.,
COC(=O)c1c(OCc2cccnc2)cc(=O)n2c1CCN(C(=O)C1CCCCC1)CC2,0,69*,-1,-1,-6,2,
CCNC(=S)NNC(=O)c1ccc(NC(=O)CC#N)cc1,0,-6,-1,-1,.,.,
O=C1CSC(c2ccccc2[N+](=O)[O-])N1c1ccc(Br)cn1 (stereo not given),0,8,-4,-1,.,.,
